# Screening results: PubChem BioAssay, several laboratories
# The list is not random: actives were taken first. Their share in the collection is about 4.6%.
# NALP3 yeast inh – NALP3 inflammasome inhibitors in reconstituted yeast, primary screen, luminescence, uHTS | Yeast reconstituted NLRP3/ASC/caspase-1, beta-gal luminescence, 24 h | inhibition, % at 10 µM | 330,000 tested, 0.39% active;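 active = inhibition of 50% or more; inactive = inhibition below 50%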;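 note: plate controls were induced DMSO wells for no effect and uninduced yeast grown without galactose for full effect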
# tim23-1 inh – growth inhibitors of tim23-1 mutant yeast, primary screen, luminescence, uHTS; S. cerevisiae tim23-1 growth, BacTiter-Glo luminescence, 24 h; inhibition, % at 20 µM; 330,000 tested, 1.3% active; AID 463212, 2010;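 active = growth inhibition of the mutant yeast at or above 50%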;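 note: temperature-sensitive mutant grown at 25 °C; plate controls were DMSO-treated mutant yeast for no effect and medium wells lacking yeast for full effect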
# tim10-1 inh – growth inhibitors of tim10-1 mutant yeast, primary screen, luminescence, uHTS; S. cerevisiae tim10-1 ts strain growth, BacTiter-Glo, 24 h; 330,000 tested, 2.2% active; inhibition, % at 20 µM;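 active = inhibition of at least 40%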;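 note: mutant grown at 25 °C; 0% = DMSO wells with yeast and 100% = wells holding no yeast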
# TIM10 inh – growth inhibitors of isogenic TIM10 control yeast, primary screen, counter-screen for tim10-1 yeast inhibitor project, luminescence, uHTS; S. cerevisiae TIM10 strain growth, BacTiter-Glo luminescence, 24 h; inhibition, % at 10 µM; 330,000 tested, 1.4% active;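 active = inhibition of 40% or more at the single tested concentration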;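 note: wild-type TIM10 isogenic control strain grown at permissive 25 °C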
# SKKanGAS inh – S. pyogenes SKKanGAS growth inhibitors in kanamycin, primary screen, streptokinase expression inhibitor project, SKKanGAS strain, BacTiter-Glo luminescence. 6 h. inhibition, % at 7.5 µM. 300,000 tested, 1.3% active. AID 1662, 2009;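 active = mean replicate score, as percent of positive control median, at least 50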;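 note: strain carries kanamycin resistance gene driven by streptokinase promoter and grows in 40 µg/ml kanamycin; loss of luminescence reflects streptokinase promoter inhibition or plain growth inhibition; 0% = median of DMSO wells and 100% = positive control at its reference dose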
# The depositor's hits bear a star; / = no result given.
SMILES,NALP3 yeast inh,tim23-1 inh,tim10-1 inh,TIM10 inh,SKKanGAS inh
COc1cccc(Nc2ncnc3ccccc23)c1,15,7,-21,-5,-1
COc1ccc(-n2c(SCC(=O)Nc3ccccc3)nc(O)cc2=O)cc1,14,20,-8,-15,50*
COc1ccccc1-c1oc2ccccc2c1C#CCCO,45,27,3,-7,/
CCCN(C(=O)CSCc1ccc(Cl)cc1)c1c(N)n(Cc2ccccc2)c(=O)[nH]c1=O,13,2,0,5,31
COc1ccc(S(=O)(=O)n2nc(OC(C)=O)cc2N)cc1,12,9,8,14,0
CCC(Oc1ccccc1)C(=O)N1CCN(S(=O)(=O)c2ccccc2)CC1 (configuration not stated),-4,5,-7,0,/
Cc1cccc(C)c1Oc1nc(-c2ccccc2)ncc1S(=O)(=O)c1ccccc1,14,11,-8,-4,51*
Cc1cccnc1NCc1ccc(O)c2ncccc12,-18,-20,19,31,67*
COc1ccc(NC(=O)COC(=O)c2c3c(nc4ccccc24)CCCC3)cc1Cl,8,10,20,30,61*
CCCCCOc1ccc(/C=C/c2c([N+](=O)[O-])c(=O)n(C)c(=O)n2C)cc1,29,22,32,16,60*
COC(=O)c1cc(-c2ccc(Br)cc2)c2c(=O)[nH]c(=O)n(C)c2n1,4,14,-4,24,62*
O=C(Nc1nnc(-c2cccnc2)o1)c1cccc(Cl)c1,10,-19,15,3,79*
Nn1c(SCc2c(F)cccc2F)nnc1-c1ccccn1,8,28,18,26,-1
Cc1cc(C)cc(-n2c(C)cc(/C=C3\C(=N)N4N=C(CC(C)C)SC4=NC3=O)c2C)c1,25,3,-6,0,69*
CCOc1ncccc1C(=O)OCC(=O)NCc1ccccc1,-8,-5,-4,-10,/
O=C(c1cc2ccccc2oc1=O)N(Cc1ccccc1)CC1CCCO1 (configuration not stated),-6,19,13,17,4
CN(C(=O)COC(=O)c1ccccc1NCCO)C1CCS(=O)(=O)C1 (configuration not stated),6,5,-2,-1,-9
O=C(Nc1nnc(-c2ccco2)o1)c1cccc(Cl)c1,-4,-39,23,-2,88*
CCCCCCCCCCOC(=O)Cn1c(COc2ccccc2)[n+](C)c2ccccc21,16,-40,-6,19,81*
Cc1cc(=O)c(C(=O)O)cn1Nc1ccc(Cl)cc1,17,9,10,-5,65*
O=C(Nc1nnc(-c2ccc(Cl)cc2)o1)c1nc2ccccc2s1,16,-12,10,8,94*
CCOC(=O)c1cc2c(nc1C)-c1cc(Cl)cc(Cl)c1OC2O (configuration not stated),-13,-8,22,23,/
CCCCCC[N+](C)(C)CCSSCC[N+](C)(C)CCCCCC,18,-2,-7,4,4
O=C1CCCC/C=C\C[C@H](CC(=O)N(CCO)Cc2ccccc2)C(=O)N2CCC[C@@H]2CO1,28,7,2,0,/
CCOC(=O)c1ccc(Nc2nc(C)nc3c2nnn3Cc2ccccc2)cc1,11,18,10,8,53*
SMILES,NALP3 yeast inh,tim23-1 inh,tim10-1 inh,TIM10 inh,SKKanGAS inh
CCCCC(=O)NC(c1ccco1)c1cc(Cl)c2cccnc2c1O (configuration not stated),3,43,33,-33,52*
Cc1cc(C)cc(OCC(=O)OC(C)C(=O)Nc2ccc(Cl)cn2)c1 (configuration not stated),10,21,19,1,-1
COc1ccc(Sc2ccc(NC(=O)c3ccccc3Cl)cc2C#N)cc1,4,25,5,14,52*
CCC1CCCCN1S(=O)(=O)c1ccc(C(=O)Nc2nnc(-c3ccccc3Cl)o2)cc1 (configuration not stated),-7,21,32,6,110*
COc1ccc(Cn2c(=O)[nH]c3cc(C(=O)N4CCN(c5ccc(C(C)=O)cc5)CC4)ccc3c2=O)cc1,15,-24,-5,-2,23
COc1ccc(/C=N/Nc2nc(Nc3ccccc3)nc(N3CCCC3)n2)cc1,12,24,10,-2,56*
O=C(CN1CCCCC1)NC(=O)NC1CCCCC1,11,-5,-17,6,/
O=C(Nc1ccnn1C1CCN(C(=O)c2ccc(F)cc2)CC1)C1CCOC1 (configuration not stated),4,0,2,-6,52*
CN1CCN(C(c2ccc(C(F)(F)F)cc2)c2ccc3cccnc3c2O)CC1 (configuration not stated),19,49,36,10,87*
CCOc1ccc(C(C)=O)cc1CN1c2ccc(S(N)(=O)=O)cc2CC1C (configuration not stated),-3,0,-19,13,4
CCc1ccccc1NC(=O)CCc1c(C)nc(SC)nc1C,36,1,5,-2,11
N/C(=N\OC(=O)c1cccc(Br)c1)c1ccc([N+](=O)[O-])cc1,31,16,20,4,-15
Oc1ccc(N=Nc2ccc3c(c2)OCCO3)c2ncccc12,25,33,33,2,89*
Cc1cccc(NS(=O)(=O)c2ccc(C3CCCCC3)cc2)c1,4,8,33,25,108*
O=Cc1ccc(C(=O)OCC(=O)Nc2ccc(F)cc2F)cc1,15,3,-4,2,16
CSc1nc(O)c(N=Nc2ccc(F)cc2F)c(=O)[nH]1,5,40,40,7,7
COc1cccc(NCc2cc(=O)oc3cc(-c4ccccc4)c(O)cc23)c1,-1,12,19,18,110*
Cc1cc(C)n2nc(CC#N)c(C#N)c2n1,22,9,0,6,-6
O=C(CCC(=O)Nc1cc(C(F)(F)F)ccc1Cl)N/N=C\c1cc([N+](=O)[O-])ccc1O,26,13,-6,18,103*
CC(=O)Nc1nnc(-c2ccccn2)o1,-7,-10,-5,-27,-2
CCN(CC)c1ccc(-c2nn3c(-c4ccccc4OC)nnc3s2)cc1,16,41,35,35,56*
Cc1cc(C)nc(SCC(=O)N/N=C/c2ccc3c(c2)OCO3)n1,11,7,-5,-5,11
CCOc1ccc(N=Nc2ccc(O)c3ncccc23)cc1,7,36,4,21,92*
COc1cc(C(=O)Nc2nc(C)cc(C)n2)cc(OC)c1OC,13,12,-8,4,0
CCN(CC(=O)N1CCCC1)S(=O)(=O)c1ccc(OC)cc1,-1,-1,-10,-6,2
